Measured values reported in ChEMBL document CHEMBL1157539, “Thousands of chemical starting points for antimalarial lead identification” (Nature, 2010).

How the values were obtained:
Type in all cases: functional
Plasmodium falciparum [1] = test: GSK_TCMDC: Inhibition of Plasmodium falciparum 3D7 in whole red blood cells, using parasite LDH activity as an index of growth. Test compounds present at 2uM
Plasmodium falciparum [2] = test: GSK_TCMDC: Inhibition of Plasmodium falciparum Dd2 in whole red blood cells, using parasite LDH activity as an index of growth. Test compounds present at 2uM
HepG2 = test: GSK_TCMDC: Percent inhibition of human HepG2 cell line. Test compounds present at 10uM.

| SMILES | Inhibition (Plasmodium falciparum [1]) [%] | Inhibition (Plasmodium falciparum [2]) [%] | Inhibition (HepG2) [%] |
| --- | --- | --- | --- |
| NC(=O)c1cccc(C(=O)Nc2cccc(-c3cccc(-c4nc5ccccc5[nH]4)c3)c2)c1 | 100 | 78 | 32 |
| Cl.NC1=NC(c2ccccc2)N(c2ccc(Cl)c(Cl)c2)C(N)=N1 (configuration not stated) | 94 | 0 | 13 |
| COc1ccc(-c2nc(NC(=O)CSc3ccc([N+](=O)[O-])cc3)sc2C)cc1 | 100 | 100 | 0 |
| CN1CCN(c2ccc(-c3cc(-c4ccncc4)c(-c4ccc(Cl)c(O)c4)o3)cc2)CC1.Cl | 100 | 98 | 0 |
| CC[C@]1(C)C[C@@H](NC(=O)NC(=O)c2ccc(OC)cc2)[C@]2(C)[C@H](C)CC[C@]3(CCC(=O)[C@H]32)[C@@H](C)[C@@H]1OC(=O)NC(=O)c1ccc(OC)cc1 | 100 | 98 | 10 |
| Cc1ncsc1CCN1C(=O)CC2(C1=O)C(=O)N(Cc1ccccc1)c1ccc(Cl)cc12 (configuration not stated) | 86 | 46 | 0 |
| O=C(Nc1ccc(Br)c(Cl)c1)c1cc([N+](=O)[O-])cc2cn[nH]c12 | 99 | 63 | 49 |
| O=C(Nc1cccc(-c2cc3ccccc3[nH]2)c1)C1CCN(Cc2ccccc2O)CC1 | 95 | 25 | 34 |
| COc1ccc2[nH]c(C)cc(=NN=Cc3cc(OC)c(OC)cc3OC)c2c1 | 100 | 56 | 1 |
| COc1ccc2ncc(OC)c(CCN3CC[C@@H](NCc4ccc5c(n4)NC(=O)CS5)[C@H](O)C3)c2n1 | 94 | 99 | 21 |
| Cc1ccc(S(=O)(=O)N(C)c2ccccc2C(=O)Nc2ccccc2Oc2ccccc2)cc1 | 98 | 90 | 5 |
| CCn1c(-c2nonc2N)nc2c(-c3cccc(NC(=O)Nc4ccc(Cl)cc4)c3)ncc(OCCCN)c21.O=C(O)C(F)(F)F | 96 | 72 | 26 |
| Cc1ccc(Nc2nccc(NCC(O)c3cccc(C)c3)n2)cc1 (configuration not stated) | 90 | 23 | 22 |
| O=C(Nc1cccc(CN2CCN(Cc3cccc(O)c3)CC2)c1)c1ccc(Cl)c(Cl)c1.O=C(O)C(F)(F)F | 100 | 35 | 28 |
| O=C(/C=C/c1ccc(Cl)c(Cl)c1)NCCCCCN1CCC(C(=O)Nc2ccc(Cl)c(Cl)c2)CC1 | 98 | 0 | 73 |
| COc1ccc(-c2nnc(Sc3ccc(C#N)c([N+](=O)[O-])c3)n2CCC(C)C)cc1 | 89 | 53 | 15 |
| O=C(O)C(F)(F)F.c1ccc(CCNCc2ccc(-c3ccc(CNCc4ccc5c(c4)OCO5)cc3)nc2)cc1 | 94 | 67 | 24 |
| COc1ccc(C2NCCc3c2[nH]c2ccccc32)cc1CN1CCN(c2ccc(F)cc2)CC1.Cl (configuration not stated) | 97 | 56 | 37 |
| O=C(NCC1CCC(C(=O)NC2CCCc3ccccc32)CC1)c1ccc(O)c(-c2cccc([N+](=O)[O-])c2)c1 (configuration not stated) | 99 | 97 | 2 |
| Cc1cc(N[C@@H](Cc2ccccc2)C(=O)NCCOc2ccccc2)nc(NCCc2ccccn2)n1.O=C(O)C(F)(F)F | 92 | 42 | 12 |
| COc1cc2c(cc1OC)C(C(=O)Nc1ccc(C(F)(F)F)cc1)C(c1cccs1)N(C)C2=O (configuration not stated) | 99 | 86 | 31 |
| COc1ccc(C=Cc2cc(=N)c3ccccc3[nH]2)cc1Br | 100 | 88 | 55 |
| COc1cc(CN2CCC(NC(=O)[C@H](Cc3ccccc3)NC(=O)Nc3ccc(Oc4ccccc4)cc3)C2)ccc1O (some centres not stated) | 92 | 0 | 10 |
| O=C(/C=C/c1ccc(Cl)c(Cl)c1)N1CCC(C(O)CN2CCC(c3c[nH]c4ccccc34)CC2)CC1.O=C(O)C(F)(F)F (configuration not stated) | 99 | 46 | 14 |
| NCCCNc1nc(Nc2cccc(C(N)=O)c2)c2c(=O)[nH]ccc2n1.O=C(O)C(F)(F)F | 99 | 49 | 9 |
| CCOc1ccc(OCC)c(N2CCN(CCCCNC(=O)c3ccc(NC(=O)c4ccc(Cl)cc4)cc3)CC2)c1 | 97 | 40 | 13 |
| CC(C)C[C@@H](NC(=O)NC1CCC(CCN2C3CCC2CC(OC(=O)C(CO)c2ccccc2)C3)CC1)C(O)(c1ccccc1)c1ccccc1 (some centres not stated) | 95 | 71 | 21 |
| CC(C)COc1ccc(Cl)cc1Cc1ccc(-c2nc3c(F)cccc3[nH]2)o1 | 98 | 47 | 15 |
| O=C(/C=C/c1ccc(Cl)c(Cl)c1)NCCCCCN1CCCN(C(=S)Nc2ccc(Cl)c(Cl)c2)CC1 | 96 | 0 | 16 |
